From PubChem BioAssay AID2013 (Sanford-Burnham Center for Chemical Genomics, 2009)
In all, about 290,000 compounds went through this assay and about 370 (0.13%) were called active. The sample holds actives, similar compounds and a random draw of the others, so the mix is not that of the screen.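 How the source made its calls: active means spots per cell inhibited over 60%, with over 100 cells counted and total cytoplasm intensity under 500,000; inconclusive means wells with under 100 cells, flagged as likely toxic; inactive means the rest.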 Entries with a potency or affinity are not part of this list.

Target: G-protein coupled receptor 55 (Homo sapiens) (UniProt Q9Y2T6)
Experiment: inhibition of LPI-stimulated GPR55 beta-arrestin translocation – imaging, U2OS, beta-arrestin-GFP, LPI agonist, primary screen (AID 2013);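 further: U2OS cells stably carrying GPR55 and arrestin-GFP stimulated by 5 µM LPI near EC80; imaged beta-arrestin-GFP aggregate spots per cell after agonist stimulation; plate controls were LPI-stimulated DMSO wells for no effect and DMSO wells without LPI for full effect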
Details: LPI antagonism, at 10 µM, active compounds read high

Sequence of G-protein coupled receptor 55 (Homo sapiens) (Q9Y2T6 whole entry, looked up): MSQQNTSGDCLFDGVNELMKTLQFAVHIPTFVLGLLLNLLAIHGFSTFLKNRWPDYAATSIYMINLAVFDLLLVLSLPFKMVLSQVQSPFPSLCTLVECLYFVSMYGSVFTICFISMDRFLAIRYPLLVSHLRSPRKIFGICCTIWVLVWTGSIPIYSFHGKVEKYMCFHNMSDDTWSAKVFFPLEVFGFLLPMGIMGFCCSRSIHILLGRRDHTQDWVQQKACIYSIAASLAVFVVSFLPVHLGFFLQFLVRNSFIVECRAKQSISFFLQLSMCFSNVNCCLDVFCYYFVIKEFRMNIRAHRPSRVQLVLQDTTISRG

inhibition, inactive:
O=C(NCc1ccccc1Cl)c1ccc2c(c1)SC1=NS(=O)(=O)CCN12 -9.3%, O=C(COC(=O)c1cc(S(=O)(=O)N2CCc3ccccc3C2)ccc1Cl)NCc1ccco1 7.3%, CN(C)/C=N/c1nc2nccc(-c3ccccc3)n2n1 -4.1%, COc1ccc(N2CCN(C(=O)NCc3ccc(C)cc3)CC2)cc1 1%, Cc1c(CCOC(=O)CC23CC4CC(CC(C4)C2)C3)sc[n+]1CC(=O)c1ccc(Br)cc1 58.4%, COc1ccc(C(CCNCc2ccc(F)cc2)c2ccc(F)cc2)cc1 (stereo unspecified) 45.1%, CCOC(=O)c1c(C)n(C)c2cc(Br)c(OC)cc12 7.4%, Clc1ccc(C(c2ccccc2)N2CCNCC2)cc1 (stereo unspecified) 20%, COCCN(CCOC)C(=S)Nc1ccccc1 12.7%, CCC(=O)N1CCc2cc(Br)cc(S(=O)(=O)NCCN3CCCCC3CC)c21 (stereo unspecified) 5.4%, Cn1cccc1/C=N/N1CCN(Cc2ccccc2Cl)CC1 -2.2%, Cc1cc(C)c(C)c(Oc2ncnc(N)c2[N+](=O)[O-])c1 0.6%, COC(=O)C1=C(C)N(Cc2ccccc2)C(=O)N[C@H]1c1ccccc1 58%, Cc1ccccc1Cn1c(=N)n(CC(=O)c2ccc([N+](=O)[O-])cc2)c2ccccc21 11%, CCc1nnc(NC(=O)c2ccc3c(c2)C(=O)N(CC(C)C)C3=O)s1 3.7%, O=S(=O)(/N=C/N1CCOCC1)c1ccc(Cl)cc1 8.2%, O=C(NC12CC3CC(CC(C3)C1)C2)c1ccc(Br)o1 13%, CCOC(=O)C(C)(C)N(Cc1cccc(C)c1)S(=O)(=O)c1cccc([N+](=O)[O-])c1 9.3%, CCOC(=O)c1c(NC(=O)C2=C(C)NC(=S)NC2c2ccccc2C(F)(F)F)sc(C)c1C (stereo unspecified) 5.6%, CCOc1ccc(/C=N/n2c(-c3ccccc3)n[nH]c2=S)cc1 -1.8%, COC(=O)c1cccc(NC(=O)CSc2nc3cccnc3n2C)c1 16.9%, C=CCOc1ccc(/C=N/NC(=O)CN2CCOCC2)cc1OCC -14.5%, CCN(c1cccc(C)c1)S(=O)(=O)c1ccc2c(c1)oc(=O)n2C 1.9%, COC(=O)C1=C(C)N(Cc2ccccc2)C(=NCCc2ccccn2)N[C@H]1c1cccc(F)c1 38.8%

inhibition, active:
COc1ccc(C2c3c(oc4ccc(C)cc4c3=O)C(=O)N2c2cc(C)ccn2)cc1OC (stereo unspecified) 86.9%, Cc1cc(C2(c3ccc(O)c(C)c3)OC(=O)c3ccccc32)ccc1O 83.2%
